In PubChem BioAssay (Tox21):
Values joined by “and” are separate entries in the source; they are usually repeats but may differ in a detail not shown here. Identical values can stand only once. Records with an inconclusive call do not appear. A structure can be active in one record and inactive in another. Active and inactive are the calls of the source. Unless noted, calls follow the shape of the dose curve; as a rule, active = well fitted curve in the direction sought with a large enough effect in the repeat runs; inconclusive = weak or mixed curves; inactive = no such curve, though single readings can be large; an effect the other way counts as inactive or inconclusive.

What was measured:
[1] = qHTS assay to identify small molecule antagonists of the glucocorticoid receptor (GR) signaling pathway - cell viability counter screen (AID 720693); conditions: GR-bla HeLa viability, CellTiter-Glo luminescence, 18 h, with 5 nM dexamethasone present; series mostly up to 58.5 µM; also: nearly all actives have a fitted effect of over 55% in size
[2] = qHTS assay for identifying genotoxic compounds that show differential cytotoxicity against isogenic chicken DT40 cell lines with known DNA damage response pathways - wild type cell line (AID 743012); conditions: DT40 wild type chicken cells viability, CellTiter-Glo, 40 h; series mostly up to 68.4 µM; also: nearly all actives have a fitted effect of over 60% in size; also: potency is read from the fitted curve at half-maximal effect
How it was run: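 Cytotoxicity in repair-proficient parental chicken DT40 cells serves as the comparator for Rad54/Ku70- and Rev3-deficient lines. Cells were exposed to compounds for 40 h at 37 C/5% CO2, and ATP-based luminescence (CellTiter-Glo) measured viability.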

[3] = qHTS assay for identifying genotoxic compounds that show differential cytotoxicity against isogenic chicken DT40 cell lines with known DNA damage response pathways - Rev3 mutant cell line (AID 743014); conditions: chicken DT40 Rev3-/- viability, CellTiter-Glo, 40 h; series mostly up to 68.4 µM; also: nearly all actives have a fitted effect of over 55% in size; also: potency is read from the fitted curve at half-maximal effect
[4] = qHTS assay for identifying genotoxic compounds that show differential cytotoxicity against isogenic chicken DT40 cell lines with known DNA damage response pathways - Rad54/Ku70 mutant cell line (AID 743015); conditions: DT40 Rad54/Ku70 mutant viability, CellTiter-Glo, 40 h; series mostly up to 66.8 µM; also: nearly all actives have a fitted effect of over 60% in size; also: potency is read from the fitted curve at half-maximal effect
[5] = qHTS assay to identify small molecule antagonists of the thyroid receptor (TR) signaling pathway - cell viability counter screen (AID 743064); conditions: GH3.TRE-Luc viability, CellTiter-Fluor, 24 h; series mostly up to 70.3 µM; also: nearly all actives have a fitted effect of over 50% in size; also: potency is read from the fitted curve at half-maximal effect
How it was run: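 Compounds were tested on GH3.TRE-Luc cells in the presence of T3 at 1 nM final. Following 23.5 h at 37 °C, cell viability was quantified by CellTiter-Fluor.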

[6] = qHTS assay to identify small molecule antagonists of the androgen receptor (AR) signaling pathway - cell viability counter screen (AID 743033; also: nearly all actives have a fitted effect of over 45% in size; also: potency is read from the fitted curve at half-maximal effect); conditions: AR-bla HEK293 viability, CellTiter-Glo luminescence, 16 h; series mostly up to 58.5 µM
[7] = qHTS assay to identify small molecule antagonists of the androgen receptor (AR) signaling pathway using the MDA cell line - cell viability counter screen (AID 743041; also: nearly all actives have a fitted effect of over 45% in size; also: potency is read from the fitted curve at half-maximal effect); conditions: MDA-kb2 viability, CellTiter-Fluor, 16 h, cells co-treated with R1881 androgen agonist; series mostly up to 70.3 µM
How it was run: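 Cytotoxicity counter screen: MDA-kb2 AR-luc cells, compound + R1881, 16 h, 37C, 0% CO2; CellTiter-Fluor added at 15.5 h, fluorescence read after 30 min.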

[8] = biological target: Androgen receptor (Homo sapiens) (UniProt P10275); assay: qHTS assay to identify small molecule antagonists of the androgen receptor (AR) signaling pathway (AID 743035; active = well fitted inhibition curve with a large enough effect in the signal ratio in the repeat runs, not every such curve was filed as active; the % refers to the signal ratio; also: potency is read from the fitted curve at half-maximal effect); conditions: HEK293 AR-UAS-bla, R1881-stimulated, beta-lactamase FRET, 16 h; series mostly up to 58.5 µM
Sequence of Androgen receptor (Homo sapiens) (P10275 whole entry, looked up): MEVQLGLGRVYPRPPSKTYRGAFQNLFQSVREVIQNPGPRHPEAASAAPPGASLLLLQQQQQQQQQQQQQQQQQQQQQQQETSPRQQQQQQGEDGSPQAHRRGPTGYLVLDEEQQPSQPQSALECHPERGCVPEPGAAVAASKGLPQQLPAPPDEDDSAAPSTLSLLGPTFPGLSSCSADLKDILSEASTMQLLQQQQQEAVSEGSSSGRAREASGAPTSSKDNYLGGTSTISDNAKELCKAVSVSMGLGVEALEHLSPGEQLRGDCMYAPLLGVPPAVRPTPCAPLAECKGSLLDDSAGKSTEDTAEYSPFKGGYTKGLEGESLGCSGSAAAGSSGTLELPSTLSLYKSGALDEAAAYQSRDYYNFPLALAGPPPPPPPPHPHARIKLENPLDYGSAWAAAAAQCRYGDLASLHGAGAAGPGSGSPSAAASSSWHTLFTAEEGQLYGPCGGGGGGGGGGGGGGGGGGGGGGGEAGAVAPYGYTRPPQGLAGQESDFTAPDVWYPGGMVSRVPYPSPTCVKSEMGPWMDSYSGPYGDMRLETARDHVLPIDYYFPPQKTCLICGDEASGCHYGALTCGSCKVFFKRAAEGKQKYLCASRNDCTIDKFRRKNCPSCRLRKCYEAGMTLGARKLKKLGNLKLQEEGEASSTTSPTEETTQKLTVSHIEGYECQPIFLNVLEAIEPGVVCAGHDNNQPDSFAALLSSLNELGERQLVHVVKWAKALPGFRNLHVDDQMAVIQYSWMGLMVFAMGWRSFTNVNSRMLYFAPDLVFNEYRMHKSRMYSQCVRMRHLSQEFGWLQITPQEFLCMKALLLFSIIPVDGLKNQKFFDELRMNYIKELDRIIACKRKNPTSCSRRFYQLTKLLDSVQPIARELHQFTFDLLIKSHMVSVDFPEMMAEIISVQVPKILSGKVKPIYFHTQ
How it was run: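 Steps: seed AR-UAS-bla GripTite HEK293 cells, incubate 4 h at 37C; pin in test compound, then add agonist R1881; incubate 16 h at 37C; add LiveBLAzer B/G FRET substrate, 2 h at room temperature; read fluorescence.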

[9] = biological target: Androgen receptor (Homo sapiens) (UniProt P10275); assay: qHTS assay to identify small molecule agonists of the androgen receptor (AR) signaling pathway using the MDA cell line (AID 743040; also: nearly all actives have a fitted effect of over 20% in size); conditions: MDA-kb2 AR-luc cells, MMTV luciferase, 16 h; series mostly up to 70.3 µM
How it was run: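 Luciferase read-out, ONE-Glo, 30 min RT. Cells: MDA-kb2 AR-luc, MMTV promoter with AR and GR response elements. Compound exposure 16 h, 37C, 0% CO2, after 5 h pre-incubation. qHTS agonist mode.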

[10] = biological target: Androgen receptor (Homo sapiens) (UniProt P10275); assay: qHTS assay to identify small molecule antagonists of the androgen receptor (AR) signaling pathway using the MDA cell line (AID 743042; also: nearly all actives have a fitted effect of over 55% in size); conditions: MDA-kb2 AR-luc, MMTV luciferase, R1881 antagonist, 16 h; series mostly up to 70.3 µM
How it was run: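 MDA-kb2 breast carcinoma cells carrying MMTV-luciferase (AR/GR responsive) were co-treated with compounds and the agonist R1881 for 16 h at 37C. Inhibition read as ONE-Glo luminescence; CellTiter-Fluor fluorescence measured in parallel for cytotoxicity.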

Measured: Potency

Clc1ccc(C(OCCN2CCCCC2)c2ccccc2)cc1 (stereo unspecified)
active: [2] 3.59 µM | [3] 11.4 µM | [4] 10.1 µM | [5] 9.02 µM
inactive: [1]

CCOc1ccc(C(C)(C)COCc2cccc(Oc3ccccc3)c2)cc1
not listed: [8] | [9] | [10]
inactive: all other assays above

CCOC(=O)[C@]1(c2ccccc2)Oc2ccccc2[C@@H]1N
active: [2] 48.6 µM | [3] 4.86 µM | [4] 24.3 µM | [5] 68.6 µM
inactive: [1]

C[C@@H]1CC[C@H]2[C@@H](C)C(=O)O[C@@H]3O[C@@]4(C)CC[C@@H]1[C@]32OO4
inactive: [1] | [9]
active: [2] 0.422 µM | [3] 0.473 µM | [4] 0.237 µM | [8] 1.69 µM | [5] 5.96 µM

COc1ccc(-c2ccccc2)cc1NNC(=O)OC(C)C
inactive: [1] | [9] | [7]
active: [2] 63.7 µM | [3] 71.5 µM | [4] 28.4 µM | [8] 51 µM

CC(C)N(C(=O)COc1nnc(C(F)(F)F)s1)c1ccc(F)cc1
active: [2] 15.4 µM | [3] 13.7 µM | [4] 15.4 µM
inactive: [1] | [7]

Clc1ccc(C2(Cn3cncn3)CC(Br)CO2)c(Cl)c1 (stereo unspecified)
active: [2] 8.58 µM | [3] 8.58 µM | [4] 12.1 µM
inactive: [1] | [7] | [5]

NC(=O)CI
inactive: [1] | [2] | [3] | [6] | [7] | [5]

O=S1OC[C@@H]2[C@H](CO1)[C@]1(Cl)C(Cl)=C(Cl)[C@@]2(Cl)C1(Cl)Cl (stereo partly specified)
inactive: [1] | [9] | [7]
active: [2] 24.3 µM | [3] 27.3 µM | [4] 30.6 µM

Clc1cccc2ccccc12
not listed: [8] | [9] | [10]
inactive: all other assays above

O=C(NCc1cccnc1)Nc1ccc([N+](=O)[O-])cc1
inactive: [1] | [2] | [3] | [6] | [7]

CS/C(C)=N/OC(=O)N(C)SN(C)C(=O)O/N=C(\C)SC
inactive: [1] | [8] | [9] | [7]
active: [2] 6.86 µM | [3] 17.2 µM | [4] 15.4 µM | [5] 27.3 µM

Nc1ccc(N=Nc2ccc(-c3ccc(N=Nc4c(S(=O)(=O)O)cc5cc(S(=O)(=O)O)c(N=Nc6ccccc6)c(O)c5c4N)cc3)cc2)c(N)c1
inactive: [1] | [2] | [4] | [6] | [7]

C(=NC1CCCCC1)=NC1CCCCC1
inactive and 27.3 µM (active): [5]
inactive and 15.4 µM (active): [2]
inactive: [1] | [6] | [7]
inactive and 21.7 µM (active): [3]
inactive and 3.06 µM (active): [4]

O=C(OC1CCCCC1)c1ccccc1C(=O)OC1CCCCC1
inactive: [1] | [7]
active: [2] 28.8 µM | [3] 22.9 µM | [4] 25.7 µM

COC1=CC(=O)O[C@@H](CCc2ccccc2)C1
not listed: [4] | [8] | [10]
inactive: all other assays above

Oc1ccc(Cl)c(Cl)c1Cl
inactive: [1] | [2] | [3] | [4] | [7] | [5]

CC(C)N(CCC(C(N)=O)(c1ccccc1)c1ccccn1)C(C)C (stereo unspecified)
inactive: [1] | [2] | [4] | [6] | [7] | [5]

COC(N)=O
inactive: [1] | [4] | [6] | [7] | [5]

Cc1ccccc1CCl
inactive: [1] | [2] | [4] | [6] | [7] | [5]

NNC(=O)c1cccnc1
inactive: [1] | [2] | [4] | [6] | [7] | [5]

CC(=O)[C@H]1CC[C@H]2[C@@H]3CC[C@H]4C[C@](C)(O)CC[C@]4(C)[C@H]3CC[C@]12C
inactive: [1] | [2] | [4] | [6] | [7] | [5]

O=C1C(Cl)C(CCl)CN1c1cccc(C(F)(F)F)c1 (stereo unspecified)
active: [8] 24.5 µM
not listed: [2] | [10]
inactive: all other assays above

c1ccoc1
inactive: [1] | [2] | [4] | [6] | [7] | [5]

O=C(CBr)c1ccccc1
active: [3] 61.5 µM
inactive: [1] | [6] | [7] | [5]

Cc1cc(=O)[nH]o1
inactive: [1] | [2] | [6] | [9] | [7] | [5]

Nc1ccc([N+](=O)[O-])cc1[N+](=O)[O-]
inactive: [1] | [6] | [9]
active: [3] 53.1 µM | [4] 66.8 µM

CC(C)O.CC(C)O.OCCN(CCO)CCO.OCCN(CCO)CCO.[Ti]
inactive: [1] | [3] | [4] | [6] | [7] | [5]

C=CC(=O)OCCCCO
active: [4] 61.1 µM
inactive: [1] | [6] | [7]

C=CCCl
inactive: [1] | [2] | [4] | [6] | [7] | [5]

CCc1ccc(C(=O)NN(C(=O)c2cc(C)cc(C)c2)C(C)(C)C)cc1
active: [3] 27.3 µM | [4] 27.3 µM | [5] 1.54 µM
inactive: [1] | [6] | [7]

CC(C)(CCl)C(=O)Cl
inactive: [1] | [4] | [6] | [7] | [5]

CCOP(=S)(Oc1ccc([N+](=O)[O-])cc1)c1ccccc1 (stereo unspecified)
inactive: [1] | [2] | [6] | [7]

OCCCBr
inactive: [1] | [3] | [4] | [6] | [7]
active: [5] 54.5 µM

CCCCCCCCCC(=O)O[C@H]1CC[C@H]2[C@@H]3CCC4=CC(=O)CC[C@@H]4[C@H]3CC[C@]12C
inactive: [1] | [2] | [4] | [6] | [7] | [5]

CCCCNP(N)(N)=S
inactive: [1] | [3] | [4] | [6] | [7] | [5]

NCCCNCCCN
inactive: [1] | [9]
active: [3] 55.3 µM | [4] 62.1 µM | [6] 49.7 µM | [5] 62.1 µM

CCOP(=S)(OCC)Oc1nc(Cl)c(Cl)cc1Cl
not listed: [2] | [8]
inactive: all other assays above

Brc1ccc(Oc2ccccc2)cc1
inactive: [1] | [3] | [6] | [7] | [5]

CCOC(=O)C(Cl)C(C)=O (stereo unspecified)
inactive: [1] | [4] | [6] | [7] | [5]

CCCN(CCC)c1c([N+](=O)[O-])cc(S(C)(=O)=O)cc1[N+](=O)[O-]
inactive: [1] | [3] | [6] | [7]

O=C(O)c1ccccc1C(=O)Nc1cccc2ccccc12
inactive: [1] | [6] | [7] | [5]
active: [3] 54.5 µM

COc1cc(Cl)c(OC)cc1Cl
inactive: [1] | [3] | [6] | [7] | [5]

O=NN1CCNCC1
inactive: [1] | [3] | [4] | [6] | [7] | [5]

N#C/C(N)=C(/N)C#N
inactive: [1] | [2] | [4] | [6] | [7] | [5]

CC(C)=CCOc1c2occc2cc2ccc(=O)oc12
active: [2] 26.6 µM
not listed: [3] | [4] | [10]
inactive: all other assays above

CCOS(C)(=O)=O
inactive: [1] | [2] | [4] | [6] | [7] | [5]

CCCC(=O)Cl
inactive: [1] | [2] | [4] | [6] | [7] | [5]

Cc1c(F)c(F)c(COC(=O)C2C(/C=C(\Cl)C(F)(F)F)C2(C)C)c(F)c1F (stereo unspecified)
inactive: [1] | [3] | [6] | [5]

CO[C@@H]1[C@H](OC(=O)NC(=O)CCl)CC[C@]2(CO2)[C@H]1[C@@]1(C)O[C@@H]1CC=C(C)C
inactive: [1] | [6] | [9] | [7]
active: [2] 0.0006 µM

CCOC(=O)COc1cc(-c2nn(C)c(OC(F)F)c2Cl)c(F)cc1Cl
active: [4] 43.3 µM
not listed: [2] | [8] | [10]
inactive: all other assays above

CC(C)(C)C(O)C(Oc1ccc(Cl)cc1)n1cncn1 (stereo unspecified)
inactive: [6]
active: [3] 32.5 µM | [4] 45.8 µM

CCOP(=S)(OCC)Oc1cc(Cl)c(Br)cc1Cl
inactive: [1] | [6] | [9] | [7] | [5]

O=S1(=O)OC(c2cc(Br)c(O)c(Br)c2)(c2cc(Br)c(O)c(Br)c2)c2ccccc21
inactive: [6] | [9]
active: [2] 31.5 µM | [3] 28.1 µM | [4] 25 µM | [7] 62.8 µM | [5] 49.9 µM

ClP(Cl)(Cl)(Cl)Cl
inactive: [1] | [6] | [7]

CC1(C)CCC(Cc2ccc(Cl)cc2)C1(O)Cn1cncn1 (stereo unspecified)
active: [2] 27.3 µM | [3] 15.4 µM | [4] 27.3 µM

CN1C(=O)C(O)N=C(c2ccccc2)c2cc(Cl)ccc21 (stereo unspecified)
inactive: [1] | [6] | [7]
